Values joined by “and” are separate entries in the source; they are usually repeats but may differ in a detail not shown here. Equal entries are not always repeated. ± gives the standard deviation of the averaged measurements. Whole data set: some 3,800 compounds, median “cell shape (eccentricity) Z-score vs DMSO control” near 1.1, cut for the lowest 2% near -4.7. This excerpt belongs to a sample that is enriched for the lowest values.

This experiment deals with human monocyte-derived macrophages (M0). Nature of the experiment: cell shape (eccentricity) Z-score vs DMSO control; higher = more elongated, M2-like morphology. As to conditions: 20 µM; 24 h; macrophage state: M0 (M-CSF). The protocol:
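Primary human monocyte-derived macrophages (M-CSF differentiated, pooled from 4 donors, 5000 cells/well in 384-well plates) were treated with each compound at 20 uM for 24 h, then fixed and stained with phalloidin/DAPI and imaged on an Opera Phenix (6 fields, about 1000 cells/well). Cell eccentricity was measured with CellProfiler, and a Z-score (t-test) was computed against 4 DMSO control wells in the same row. Negative values mean round (M1-like) cells and positive values mean elongated (M2-like) cells; the paper's hit cutoffs are Z <= -4 (M1) and Z >= 6 (M2). Scale: negative = round, M1-like.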
Take `Nc1ccc(/N=N/c2ccccc2)c(N)n1`: the “cell shape (Z-score)” value was -1.01.
`CC/C(=C(/CC)c1ccc(O)cc1)c1ccc(O)cc1`: the “cell shape (Z-score)” value was 1.77.
For the molecule `O=C(CCCc1ccc(-c2ccccc2F)cc1)Nc1ccc(O)cc1`, the “cell shape (Z-score)” value was -4.74.
Take `CC(CN(C)C)CN1c2ccccc2Sc2ccccc21` (stereo not drawn): the “cell shape (Z-score)” value is -1.29.
Turning to `O=C(O)c1ccccc1Nc1ccccc1`, the “cell shape (Z-score)” value came out at 2.81.
With `C=C(NC(=O)C(=C)NC(=O)c1csc(C2=N[C@H]3c4csc(n4)[C@H]4NC(=O)c5csc(n5)[C@H]([C@@](C)(O)[C@@H](C)O)NC(=O)[C@H]5CSC(=N5)C(=CC)NC(=O)[C@H]([C@@H](C)O)NC(=O)c5csc(n5)[C@]3(CC2)NC(=O)[C@H](C)NC(=O)C(=C)NC(=O)[C@H](C)NC(=O)[C@H](C(C)CC)N[C@@H]2C=Cc3c([C@H](C)O)cc(nc3[C@H]2O)C(=O)O[C@@H]4C)n1)C(N)=O` (stereo partly drawn), the “cell shape (Z-score)” value is -6.13.
With `COc1ccnc(CS(=O)c2nc3cc(OC(F)F)ccc3[nH]2)c1OC` (stereo not drawn) the figure was -1.46; with `CC(C)(C)CC(C)(C)c1ccc(OCCOCC[N+](C)(C)Cc2ccccc2)cc1`, -0.216.
With `NC(=O)c1ccc(-c2nc(-c3ccc4c(c3)OCCO4)c(-c3ccccn3)[nH]2)cc1` the figure was 4.12; with `CC(=O)O[C@@H]1CC2C(C)(C)[C@H](O)CC[C@]2(C)C2CC[C@@]3(C)[C@H](c4ccoc4)OC(=O)C4OC43[C@@]21C` (stereo partly drawn), 2.33; with `CCN(CC)CCOc1ccc2c(c1)C(=O)c1cc(OCCN(CC)CC)ccc1-2`, 11.9.
In the case of `COC(=O)[C@@H]1[C@H]2C[C@H]3c4[nH]c5ccccc5c4CCN3C[C@@H]2CC[C@@H]1O`, the “cell shape (Z-score)” value came out at -0.402.
With `c1ccc2cc(C3=NCCN3)ncc2c1` the figure was -4.69; with `CCC[C@@H]1C[C@@H](C(=O)NC(C(C)Cl)C2O[C@H](SC)[C@H](O)[C@@H](O)[C@H]2O)N(C)C1` (stereo partly drawn), 3.16; with `C=CC(=O)Nc1cccc(Sc2nc(Nc3ccc(N4CCN(C)CC4)cc3)ncc2Cl)c1`, 0.842.
With `CC#CCOC(=O)c1c(C)nc2sc3c(c2c1N)CCC(O)C3` (stereo not drawn) the figure was -0.105.
For `OC1(c2ccc(Cl)c(C(F)(F)F)c2)CCN(CCCC(c2ccc(F)cc2)c2ccc(F)cc2)CC1`, the “cell shape (Z-score)” value is -6.96.
With `CC(=O)O[C@H]1[C@H](Oc2ccccc2COC(=O)C2(O)C=CCCC2=O)O[C@H](CO)[C@@H](O)[C@@H]1O` (stereo partly drawn) the figure was 1.32; with `N=C(N)NCCNS(=O)(=O)c1cccc2cnccc12`, 5.63.
With `COc1cc2c(cc1-c1coc3c4c(ccc3c1=O)OC(C)(C)C=C4)OCO2` the figure was -5.49.
For the molecule `CN1CCN(CCOc2cc(OC3CCOCC3)c3c(Nc4c(Cl)ccc5c4OCO5)ncnc3c2)CC1`, the “cell shape (Z-score)” value is 5.59.
Under `C[C@@H]1O[C@@H](Oc2ccc(-c3coc4cc(O[C@@H]5O[C@@H](C)[C@H](O)[C@@H](O)[C@H]5O)cc(O)c4c3=O)cc2)[C@H](O)[C@H](O)[C@H]1O` stands -0.632; under `COCCCCC(=NOCCN)c1ccc(C(F)(F)F)cc1`, -14.7; under `CCn1cc(C(=O)O)c(=O)c2cc(F)c(N3CCNCC3)nc21`, -1.1.
In the case of `C=C1[C@H]2CC[C@@]3(C)[C@H](c4ccoc4)OC(=O)C[C@]13O[C@H]1C[C@H](O)C(C)(C)[C@H](CC(=O)OC)[C@]12C`, the “cell shape (Z-score)” value was -1.66.
In the case of `C[C@@H]1CN(CC(=O)Nc2ccc3c(c2)Cc2cccc(-c4cc(=O)cc(N5CCOCC5)o4)c2S3)C[C@H](C)O1`, the “cell shape (Z-score)” value turned out to be 4.22.
As for `c1ccc(-c2n[nH]c3c2oc2ccccc23)cc1`, the “cell shape (Z-score)” value came out at 0.646.
On to `CC(=O)Oc1cc2c(c(C)c1OC(C)=O)CC=C1[C@@]2(C)CC[C@@]2(C)C3C[C@](C)(C(=O)O)CC[C@]3(C)CC[C@]12C` (stereo partly drawn), for which the “cell shape (Z-score)” value was -13.8.
Under `Cc1c(OCC(F)(F)F)ccnc1CS(=O)c1nc2ccccc2[nH]1` (stereo not drawn) stands 3.11.
Regarding `O=C1c2ccccc2CCC1CNCCc1ccc(O)cc1` (stereo not drawn), the “cell shape (Z-score)” value came to 2.69.
With `CCN(CC)CCNC(=O)c1c(C)[nH]c(/C=C2\C(=O)Nc3ccc(F)cc32)c1C` the figure was 10.3 and 12.2.
Turning to `CC1(C)CC[C@@]2(C(=O)O[C@@H]3O[C@H](CO)[C@@H](O)[C@H](O)[C@H]3O)C(C1)C1=CCC3[C@@]4(C)CC[C@@H](O[C@@H]5O[C@H](CO)[C@@H](O)[C@H](O)[C@H]5O[C@@H]5O[C@H](CO)[C@@H](O)[C@H](O)[C@H]5O)C(C)(C)C4CC[C@@]3(C)[C@]1(C)C[C@H]2O` (stereo partly drawn), the “cell shape (Z-score)” value was determined as 0.124 ± 0.97.
With `COc1cc(O)c(C(=O)c2c(O)cc(C)cc2O)c(C(=O)O)c1` the figure was 1.14 ± 0.29; with `CC(=O)OCC(=O)[C@H]1CCC2C3CC=C4C[C@@H](O)CC[C@]4(C)C3CC[C@@]21C` (stereo partly drawn), 3.17.
Under `CC1OC(O[C@H]2[C@@H](O)C[C@@]3(C)C([C@H](O)C[C@]4(C)C3CC=C3[C@@H]5CC(C)(C)CC[C@]5(C(=O)OC5OC(C)C(OC6OCC(OC7OCC(O)C(OC8OCC(O)C(O)C8O)C7O)C(O)C6O)C(O)C5O)CC[C@]34C)[C@]2(C)CO)C(O)C(OC2OC(CO)C(O)C(O)C2O)C1O` (stereo partly drawn) stands 0.543; under `C[C@@H]1O[C@@H](O[C@H]2[C@H](OC(=O)[C@]34CCC(C)(C)C[C@H]3C3=CCC5[C@@]6(C)C[C@H](O)[C@H](O[C@@H]7O[C@H](CO)[C@@H](O)[C@H](O)[C@H]7O)[C@@](C)(CO)C6[C@H](O)C[C@@]5(C)[C@]3(C)CC4)OC[C@H](O)[C@@H]2O)[C@H](O)[C@H](O)[C@H]1O[C@@H]1OC[C@@H](O)[C@H](O[C@@H]2OC[C@](O)(CO)[C@H]2O)[C@H]1O` (stereo partly drawn), -6.49; under `C[C@H](CCC(=O)NCC(=O)O)[C@H]1CCC2C3C(C[C@H](O)[C@@]21C)[C@@]1(C)CC[C@@H](O)CC1C[C@H]3O` (stereo partly drawn), 1.5.
With `CC1(C)C(=O)C=C[C@@]2(C)C1C=C[C@]1(C)C2CC[C@@]2(C)[C@H](c3ccoc3)OC(=O)[C@H]3O[C@]321` (stereo partly drawn) the figure was 7.92; with `CC(=O)O[C@@H]1[C@@H](O)[C@H](C)O[C@@H](O[C@H]2[C@@H]3C=CO[C@@H](O[C@@H]4O[C@H](CO)[C@@H](O)[C@H](O)[C@H]4O)[C@@H]3[C@@]3(CO)O[C@@H]23)[C@@H]1OC(=O)/C=C/c1ccc(O)cc1`, -0.936 ± 2.8.
In the case of `C=C1C(=O)OC2CC3(C)CCC=C(CO)C3CC12` (stereo not drawn), the “cell shape (Z-score)” value turned out to be -3.71.
Under `O=C(/C=C/c1ccccc1)CC(O)CCc1ccccc1` (stereo not drawn) stands -0.2; under `C#CC1(OCC(O)CN2CCN(c3cccc(C(F)(F)F)c3)CC2)CCCCC1` (stereo not drawn), -7.88; under `Cc1cc(C)c(CNC(=O)c2cc(-c3ccc(N4CCNCC4)nc3)cc3c2cnn3C(C)C)c(=O)[nH]1`, 3.48.
Turning to `C=C1C(=O)O[C@H]2C1CCC(C)=C1C(=O)C=C(C)[C@@H]12` (stereo partly drawn), the “cell shape (Z-score)” value is -3.7.
Consider `C=C1CCC[C@]2(C)CC[C@@](O)(C(=C)C(=O)O)C[C@@H]12`, for which the “cell shape (Z-score)” value was -0.504.
Under `CC1OC(OC2C(O)C(CO)OC(O[C@H]3CC[C@@]4(C)C(CC[C@]5(C)C4CC=C4C6CC(C)(C)CC[C@]6(C(=O)OC6OCC(OC7OCC(O)C(O)C7O)C(O)C6O)CC[C@]45C)C3(C)C)C2O)C(O)C(OC2OCC(O)(CO)C2O)C1O` (stereo partly drawn) stands -0.504.
With `CC1OC(OC2C(O[C@H]3OC[C@](O)(CO)[C@H]3O)COC(O[C@@H]3[C@@H](O)[C@@H](O)[C@H](OC4C(OC(=O)[C@]56CCC(C)(C)CC5C5=CCC7[C@@]8(C)C[C@H](O)[C@H](OC9OC(CO)C(O)C(O)C9O)[C@@](C)(CO)C8[C@H](O)C[C@@]7(C)[C@]5(C)CC6)OCC(O)C4O)O[C@H]3C)C2O)C(O)C(O)C1O` (stereo partly drawn) the figure was -5.84.
With `CC(/C=C/C1(O)C(C)CC(O)CC1(C)C)OC1OC(CO)C(O)C(O)C1O` (stereo not drawn) the figure was 0.819; with `CC(=O)OCC(=O)[C@@]1(O)CCC2C3CCC4=CC(=O)CC[C@]4(C)C3C(=O)C[C@@]21C` (stereo partly drawn), -0.245; with `COC(=O)Nc1nc2cc(Sc3ccccc3)ccc2[nH]1`, -2.59 ± 3.9.
Turning to `COc1ccc(/C=C/C(=O)c2cc(O)ccc2O)cc1`, the “cell shape (Z-score)” value is 2.34.
With `Cc1noc(NS(=O)(=O)c2ccc(N)cc2)c1C` the figure was 2.76.
As to `C=C(C(=O)O[C@H]1CC=C(C)C[C@H](O)[C@H]2[C@H](C)C(=O)O[C@@H]2/C=C/1C)[C@@H]1CCC(=C)[C@@H]2C[C@H](O[C@@H]3O[C@H](CO[C@H]4OC[C@](O)(CO)[C@H]4O)[C@@H](O)[C@H](O)[C@H]3O)C(=C)[C@@H]2C1`, the “cell shape (Z-score)” value is -4.65.
As to `C[C@@H](C1=C(CCN(C)C)Cc2ccccc21)c1ccccn1`, the “cell shape (Z-score)” value is 1.35.
With `CC[N+](CC)(CC(=O)Nc1c(C)cccc1C)Cc1ccccc1` the figure was 1.74.
Under `O=C(O)CN1C(=O)c2cccc3cccc(c23)C1=O` stands -6.86; under `Cc1cccc(-c2[nH]c(C(C)(C)C)nc2-c2ccc3nccnc3c2)n1`, 4.84.
On to `COc1cc(O)c2c(c1)C(=O)c1cc(C)cc(O)c1C2=O`, for which the “cell shape (Z-score)” value was 2.65.
With `CC(=O)O[C@H]1C[C@@H](OC(C)=O)C(C)(C)C2C[C@@H](OC(C)=O)[C@]3(C)C(CC[C@@]4(C)[C@H](c5ccoc5)OC(=O)[C@H]5O[C@]543)[C@]21C` (stereo partly drawn) the figure was -2.55; with `O=C(CCCN1CCC(O)(c2cccc(C(F)(F)F)c2)CC1)c1ccc(F)cc1`, -0.261.
With `N=C(NCCCCCCNC(=N)NC(=N)Nc1ccc(Cl)cc1)NC(=N)Nc1ccc(Cl)cc1` the figure was -6.88.
Under `COc1c2c(cc3occ(-c4ccc5c(c4)OCO5)c(=O)c13)OC(C)(C)C=C2` stands 1.71; under `Cc1cc(O)c2c(c1)C(=O)c1cccc(O)c1C2=O`, 3.93.
On to `CO[C@@]12[C@H](COC(N)=O)C3=C(C(=O)C(C)=C(N)C3=O)N1C[C@@H]1N[C@@H]12`, for which the “cell shape (Z-score)” value is -1.43 ± 4.
In the case of `O=C(Cc1ccc(O)cc1)OC1[C@@H](O)[C@@H](O)C(OC(=O)Cc2ccc(O)cc2)[C@H](O)[C@@H]1O` (stereo partly drawn), the “cell shape (Z-score)” value worked out at 2.31.
Under `CC(C)=CCC1Cc2c(cc(O)c(C(=O)C(C)C)c2O)OC1(C)C` (stereo not drawn) stands 3.41; under `C/C(=C\Cc1c(O[C@@H]2O[C@H](CO)[C@@H](O)[C@H](O)[C@H]2O)ccc2ccc(=O)oc12)CO`, 0.962 ± 0.97.
With `COC(=O)C1=CO[C@@H](O[C@@H]2O[C@H](CO)[C@@H](O)[C@H](O)[C@H]2O)[C@H]2[C@@H]1C=CC21C=C([C@H](C)O)C(=O)O1` (stereo partly drawn) the figure was 2.96; with `CCCC(=O)Nc1ccc(OCC(O)CNC(C)C)c(C(C)=O)c1` (stereo not drawn), 1.65.
As to `COC(=O)Nc1nc2cc(SC(C)C)ccc2[nH]1`, the “cell shape (Z-score)” value was -4.88 ± 0.16.
With `CCCCCCCNS(=O)(=O)c1cccc2c(Cl)cccc12` the figure was 0.986; with `COc1cc(/C=C/c2cc(O)cc(O[C@@H]3O[C@H](CO)[C@@H](O)[C@H](O)[C@H]3O)c2)ccc1O[C@@H]1O[C@H](CO)[C@@H](O)[C@H](O)[C@H]1O`, 2.22.
With `C[C@H]1CN([C@@H](C)CO)S(=O)(=O)c2ccc(C#Cc3ccncc3)cc2O[C@@H]1CN(C)C(=O)Nc1ccc2c(c1)OCO2` the figure was -10.9.
Take `Cc1c(-c2ccnc(Nc3ccc(N4CCNCC4)cc3)n2)sc(=O)n1C`: the “cell shape (Z-score)” value was 9.91.
With `C/C=C/C=C/C(=O)c1cc(C)c(O)c(C)c1O` the figure was 1.03; with `Cn1c(=O)c2c(n(C)c1=O)n(C)c(=O)n2C`, 0.458.
Take `CC(C)=CCc1c(O)cc(O)c2c1OC(c1ccc(O)c(O)c1)CC2=O` (stereo not drawn): the “cell shape (Z-score)” value is 1.24.
With `Cc1cccc(C)c1NC(=O)C[N+](C)(C)C` the figure was -4.98.
